Reference: PubChem BioAssay AID1159580 (chemical genetic matrix, 2015)
Several values for one entry are separate records, joined by “and”; a condition that tells them apart may be missing. Equal values may be shown once. Screen size: about 5,500 compounds; about 2,000 (36%) were called active. About 18% were inconclusive and are not listed. Cut-off read from the data, not from the text of the source: active = normalized growth mostly below about 0.91 (no sharp cut-off); inconclusive = no clear call, values can overlap the other calls; inactive = mostly above about 0.92. Some of the results follow.

Experiment: chemical genetic growth profiling, strain panel (AID 1159580);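 note: tested at 20 µM; growth read once vehicle control cultures reached saturation at 30 °C; 1 = growth at the plate median or of vehicle wells; lower values mean less growth of the strain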
Details: S. cerevisiae deletion strains, growth OD

Measured: normalized growth

C[C@]12C=CC(=O)C=C1CCC1C2[C@@H](O)C[C@@]2(C)C1CC[C@]2(O)C(=O)CO (stereo not given in full)
inactive: locus YAL021C, strain ccr4, stronger effect = lower value 1 | locus YAL026C, strain drs2, stronger effect = lower value 0.992 | locus YAL030W, strain snc1, stronger effect = lower value 0.993 | locus YBL061C, strain skt5, stronger effect = lower value 0.999 | locus YBR009C, strain hhf1, stronger effect = lower value 0.993 | locus YBR021W, strain FUR4, stronger effect = lower value 0.979 | locus YBR023C, strain chs3, stronger effect = lower value 1 | locus YBR171W, strain sec66, stronger effect = lower value 1.01 | locus YBR229C, strain ROT2, stronger effect = lower value 0.99 | locus YBR231C, strain swc5, stronger effect = lower value 0.991 | locus YBR279W, strain paf1, stronger effect = lower value 1 | locus YCL011C, strain gbp2, stronger effect = lower value 1.01 | locus YCL016C, strain dcc1, stronger effect = lower value 0.988 | locus YCL029C, strain bik1, stronger effect = lower value 0.985 | locus YCL061C, strain MRC1, stronger effect = lower value 1.01 | locus YCL069W, strain vba3, stronger effect = lower value 0.981 | locus YCR088W, strain abp1, stronger effect = lower value 0.994 | locus YDL005C, strain med2, stronger effect = lower value 0.999 | locus YDL035C, strain GPR1, stronger effect = lower value 0.998 | locus YDL040C, strain nat1, stronger effect = lower value 0.995 | locus YDL074C, strain BRE1, stronger effect = lower value 1.01 | locus YDL101C, strain DUN1, stronger effect = lower value 0.99 | locus YDL134C, strain PPH21, stronger effect = lower value 0.986 | locus YDL185W, strain tfp1, stronger effect = lower value 0.974 | locus YDL192W, strain arf1, stronger effect = lower value 0.985 | locus YDR001C, strain nth1, stronger effect = lower value 0.997 | locus YDR069C, strain doa4, stronger effect = lower value 0.996 | locus YDR101C, strain arx1, stronger effect = lower value 0.983 | locus YDR137W, strain rgp1, stronger effect = lower value 1.03 | locus YDR150W, strain NUM1, stronger effect = lower value 0.998 | locus YDR159W, strain sac3, stronger effect = lower value 1 | locus YDR162C, strain NBP2, stronger effect = lower value 0.992 | locus YDR195W, strain ref2 0.969 | locus YDR297W, strain sur2, stronger effect = lower value 0.99 | locus YDR318W, strain mcm21, stronger effect = lower value 0.979 | locus YDR334W, strain swr1, stronger effect = lower value 0.992 | locus YDR335W, strain msn5, stronger effect = lower value 0.996 | locus YDR388W, stronger effect = lower value 0.98 | locus YDR392W, strain spt3, stronger effect = lower value 0.953 | locus YDR502C, strain sam2, stronger effect = lower value 0.992 | locus YEL003W, strain gim4, stronger effect = lower value 0.982 | locus YEL037C, strain rad23, stronger effect = lower value 0.989 | locus YEL061C, strain CIN8 (second series), stronger effect = lower value 0.99 | locus YEL061C, strain CIN8, stronger effect = lower value 0.997 | locus YER015W, strain faa2, stronger effect = lower value 1 | locus YER016W, strain bim1, stronger effect = lower value 1 | locus YER110C, stronger effect = lower value 0.975 | locus YER111C, strain swi4, stronger effect = lower value 0.999 | locus YER155C, strain BEM2 (second series), stronger effect = lower value 1.01 | locus YER155C, strain BEM2, stronger effect = lower value 0.978 | locus YER167W, strain BCK2, stronger effect = lower value 0.987 | locus YFR010W, strain ubp6, stronger effect = lower value 0.997 | locus YGL078C, strain dbp3, stronger effect = lower value 0.998 | locus YGL086W, strain mad1, stronger effect = lower value 1 | locus YGL167C, strain pmr1, stronger effect = lower value 1.01 | locus YGL173C, strain kem1, stronger effect = lower value 0.989 | locus YGL227W, strain vid30, stronger effect = lower value 0.993 | locus YGL240W, strain doc1, stronger effect = lower value 0.99 | locus YGL248W, strain PDE1, stronger effect = lower value 0.99 | locus YGL253W, strain hxk2, stronger effect = lower value 0.991 | locus YGR135W, strain pre9, stronger effect = lower value 0.995 | locus YGR229C, strain SMI1, stronger effect = lower value 0.993 | locus YGR252W, strain gcn5, stronger effect = lower value 1.06 | locus YHR013C, strain ard1, stronger effect = lower value 1.01 | locus YHR027C, strain rpn1, stronger effect = lower value 0.995 | locus YHR030C, strain SLT2, stronger effect = lower value 0.992 and 1.01 | locus YHR079C, strain IRE1 (second series), stronger effect = lower value 0.977 | locus YHR079C, strain IRE1, stronger effect = lower value 1 | locus YHR094C, strain hxt1, stronger effect = lower value 0.978 | locus YHR129C, strain ARP1, stronger effect = lower value 1.02 | locus YHR142W, strain chs7, stronger effect = lower value 0.99 | locus YHR200W, strain rpn10, stronger effect = lower value 0.981 | locus YIL066C, strain RNR3, stronger effect = lower value 0.989 | locus YIL073C, strain SPO22, stronger effect = lower value 0.946 | locus YIL125W, strain kgd1, stronger effect = lower value 0.982 | locus YIR030C, strain dcg1, stronger effect = lower value 0.984 | locus YJL092W, strain hpr5, stronger effect = lower value 0.995 | locus YJL095W, strain BCK1 (second series), stronger effect = lower value 1 | locus YJL095W, strain BCK1, stronger effect = lower value 1.01 | locus YJL115W, strain asf1, stronger effect = lower value 0.99 | locus YJL129C, strain trk1, stronger effect = lower value 0.977 | locus YJL134W, strain LCB3, stronger effect = lower value 0.988 | locus YJL154C, strain vps35, stronger effect = lower value 0.998 | locus YJL164C, strain tpk1, stronger effect = lower value 0.989 | locus YJL166W, strain qcr8, stronger effect = lower value 0.979 | locus YJL168C, strain set2, stronger effect = lower value 0.983 | locus YJL187C, strain SWE1 (second series), stronger effect = lower value 0.984 | locus YJL187C, strain SWE1, stronger effect = lower value 0.991 | locus YJR043C, strain POL32, stronger effect = lower value 0.998 | locus YJR066W, strain TOR1, stronger effect = lower value 0.942
